# Y pestis TopoI – blocks Yersinia pestis topoisomerase I activity; AID 504884; activity, % at 10 µM; 0.064% of 360,000 active; Y. pestis Topo-I cleavage product accumulation, plate reader; in the data active means activity above about 50%, passing the limit was not always enough
# TcdB inh – blocks C. difficile toxin B glycohydrolase activity; P18177; TcdB glycohydrolase enzymatic assay, plate reader; inhibition, % at 9.99 µM; 0.24% of 350,000 active; AID 652162; in the data active means inhibition above about 10%
# BH1578 lux ind – quorum light induction in luxS cqsA deficient V. cholerae. V. cholerae BH1578 lux reporter, luminescence, 6 h. activation, % at 18.7 µM. 0.16% of 350,000 active. AID 588436; in the data active means activation mostly above about 9.7%, no sharp cut-off
# FadD28 binding – inhibitors of Mycobacterium tuberculosis FadD28 bisubstrate binding. AID 588549. inhibition, % at 12.5 µM. FadD28 bisubstrate probe binding, fluorescence polarization. 0.22% of 360,000 active; in the data active means inhibition above about 8.5%, passing the limit was not always enough
# Mtb BioA inh – BioA (M. tuberculosis) enzyme inhibition; purified M. tuberculosis BioA enzyme, plate reader; inhibition, % at 9.99 µM; 0.096% of 360,000 active; in the data active means inhibition above about 40%
# Hits are given with their value; i = inactive; nt = not tested or not shown; + = active, no number; ! = not confirmed by another sample. The list is not random: actives were taken first. Their share in the collection is about 0.58%.
SMILES,Y pestis TopoI,TcdB inh,BH1578 lux ind,FadD28 binding,Mtb BioA inh
CO[C@@H]1CN(C)C(=O)c2cc(NC(=O)NC3CCCCC3)ccc2OC[C@H](C)N(CCc2ccccc2)C[C@H]1C,nt,i,nt,nt,i
CCCCNC(=O)CCC(=O)Nc1ccc2nc(N3CCC(C)CC3)cc(C)c2c1,i,i,i,i,nt
C[C@H]1CN([C@@H](C)CO)C(=O)c2c(c3ccccc3n2C)-c2ccccc2CO[C@@H]1CN(C)Cc1ccc(-c2ccccc2)cc1,nt,i,nt,nt,nt
Cc1sc(-n2c(C)cc(/C=C3\SC(=S)NC3=O)c2C)c(C#N)c1C,i,i,i,16.9,i
COC(=O)c1ccc(Cn2cc(C(F)(F)F)cc([N+](=O)[O-])c2=O)cc1,i,i,+,i,nt
O=C1CCCC/C1=C\Nc1ccc(C(=O)O)c(O)c1,i,i,i,31,nt
CO[C@H]1CN(C)C(=O)c2cc(NS(=O)(=O)CC(F)(F)F)ccc2OC[C@@H](C)N(CCC(F)(F)F)C[C@@H]1C,nt,i,nt,nt,i
CCN1CCN(Cc2ccc(NC(=O)c3ccc(C)c(NC(=O)C(=O)c4c[nH]c5ccccc45)c3)cc2C(F)(F)F)CC1,i,i,i,55!,i
O=S(=O)(c1ccc(SCc2ccc(Cl)cc2)nc1)N1CCCC1,53,i,i,i,i
O=C(O)CCCN1C(=O)/C(=C\C(Cl)=C\c2ccccc2)SC1=S,i,i,i,9.3,i
CC(=O)c1sc(NCc2ccc(C)cc2)nc1C,i,i,i,i,i
CC(=O)NCCNC(=O)C1Cc2c(-c3ccccc3Oc3ccccc3)ccnc2O1 (stereo not given),i,i,i,i,i
CC(=O)Nc1ccc(S(=O)(=O)Nc2nc3ccccc3nc2Nc2ccc(O)c(C(=O)O)c2)cc1,i,i,i,13,i
C[C@H]1CN([C@@H](C)CO)S(=O)(=O)c2ccc(C3=CCCCC3)cc2O[C@@H]1CN(C)C(=O)Cc1ccncc1,nt,i,nt,nt,i
Nc1ncc(S(=O)(=O)c2ccc([N+](=O)[O-])cc2)s1,i,11,i,i,i
Cc1ccc(S(=O)(=O)Nc2ccc3c(c2)C(=O)N([C@@H](C)CO)C[C@H](C)[C@@H](CN(C)C(=O)Nc2ccc(F)cc2)OCCCC[C@@H](C)O3)cc1,nt,i,nt,nt,i
COc1cc(OC)nc(NC(=O)CS(=O)(=O)c2ccccc2)n1,i,nt,33,i,i
CCc1ccc2oc(-c3cc(N)ccc3O)nc2c1,i,nt,i,i,i
CCCN1[C@@H]2Cn3c(ccc(-c4ccc(F)cc4)c3=O)[C@H]1[C@@H](C(=O)NCCc1cn(C)cn1)[C@@H]2CO,nt,nt,nt,nt,i
Cc1ccc(S(=O)(=O)Oc2ccccc2C=C2C(=O)N(C)C(=O)N(C)C2=O)cc1,i,i,i,i,i
Nc1ccc(-c2nc3cc(N)ccc3o2)cc1,i,i,i,i,i
O=C1Nc2ccccc2SC1=Cc1ccccc1,i,i,i,i,i
O=C(NN1C(=O)/C(=C/C=C/c2ccco2)SC1=S)c1ccccc1O,i,i,i,58,i
Cc1ccc(/C=C/C(=O)C2C(=O)c3ccccc3C2=O)cc1,i,i,i,11,nt
C[C@@H]1CN([C@H](C)CO)C(=O)c2cccc(NC(=O)Nc3ccc4c(c3)OCO4)c2O[C@@H]1CN(C)S(=O)(=O)c1ccccc1,nt,i,nt,nt,i
SMILES,Y pestis TopoI,TcdB inh,BH1578 lux ind,FadD28 binding,Mtb BioA inh
COc1ccc(NC(=O)Nc2ccc3c(c2)C(=O)N([C@@H](C)CO)C[C@H](C)[C@@H](CN(C)Cc2ccccc2)O3)cc1,nt,i,nt,nt,i
COc1cc2[nH]c(=S)nc(NCCC(C)C)c2cc1OC,i,10,i,i,nt
Cc1ccccc1Cn1cc(CCC(=O)N2CCOCC2)c2ccccc21,53.7,i,i,i,nt
Nc1nc(Nc2ccccc2)n[nH]1,i,12.9,i,i,i
COc1ccc(NC(c2ccccc2)c2ccncc2)cc1 (stereo not given),i,15.8,i,i,i
Cc1cc(N)n(-c2ccc(Oc3ccccc3)c(S(=O)(=O)O)c2)n1,i,i,i,14,nt
Cc1nc(N2CCc3ccccc3C2)[nH]c(=O)c1Cc1ccccc1,i,i,i,i,nt
COc1cccc(-n2ccnc2SCC(=O)NCc2ccccc2)c1,i,nt,25,i,i
CCCCCCC(=O)Oc1cccc(C2=CC(=O)CC(C)(C)C2=O)c1,55,i,i,i,i
COc1cc(C2C(C#N)=C(N)OC3=C2C(=O)CCC3)c([N+](=O)[O-])cc1OC (stereo not given),i,nt,i,21,nt
COC(=O)c1sc(NC(=S)NNC(=O)c2c(Br)c(C)nn2C)c(C(=O)OC)c1C,i,i,i,20,i
Cc1ccc(S(=O)(=O)N2C[C@H](O)COC[C@H]3O[C@@H](CC(=O)N[C@H]4CCN(Cc5ccccc5)C4)CC[C@@H]32)cc1,nt,i,nt,nt,i
Cc1ccc(NC(=O)c2cc(C)on2)cc1,i,nt,i,i,nt
O=C1c2ccccc2C(=O)c2c(O)c(O)cc(O)c21,i,i,i,47,i

# Source: PubChem BioAssay (Broad Institute)
